Screens from PubChem BioAssay.
Pf growth 48h: Primary qHTS for delayed death inhibitors of the malarial parasite plastid, 48 hour incubation. P. falciparum luciferase growth in erythrocytes, 48 h. Potency, µM (doses to about 28.7 µM), actives largely listed as inhibitors. 5.9% of 310,000 active
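Here the parasites carry a stable luciferase gene and grow inside erythrocytes in Albumax-based RPMI medium with compound for one erythrocytic cycle. Activity is scored as loss of luminescent signal.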
Shiga toxin inh: A qHTS for Small Molecule Inhibitors of Shiga Toxin; Vero cells, Shiga toxin protein synthesis inhibition reporter; inhibition, % at 38.7 µM; 9.2% of 290,000 active; in the data active = inhibition mostly above about 28%, no sharp cut-off; inactive = mostly below about 43%
LmPK inh: qHTS Assay for Inhibitors of Leishmania Mexicana Pyruvate Kinase (LmPK). purified LmPK, Kinase-Glo ATP luminescence, 1 h. Potency, µM (doses to about 57.5 µM), hits mostly inhibitors. 0.37% of 290,000 active
Target sequence (Q27686 whole entry, looked up): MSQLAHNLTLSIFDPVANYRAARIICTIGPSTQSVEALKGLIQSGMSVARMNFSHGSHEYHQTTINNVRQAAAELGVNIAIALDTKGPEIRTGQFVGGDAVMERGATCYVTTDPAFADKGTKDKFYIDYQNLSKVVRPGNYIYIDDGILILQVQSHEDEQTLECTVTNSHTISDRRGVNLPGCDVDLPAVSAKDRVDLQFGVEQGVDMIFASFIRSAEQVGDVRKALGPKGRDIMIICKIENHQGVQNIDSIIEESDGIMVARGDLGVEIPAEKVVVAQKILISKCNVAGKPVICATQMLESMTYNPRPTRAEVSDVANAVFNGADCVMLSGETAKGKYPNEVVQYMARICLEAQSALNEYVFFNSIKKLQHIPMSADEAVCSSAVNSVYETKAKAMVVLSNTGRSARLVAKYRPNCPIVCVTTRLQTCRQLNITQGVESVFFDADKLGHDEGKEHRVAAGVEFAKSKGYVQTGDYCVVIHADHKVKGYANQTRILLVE
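Purified LmPK (0.1 nM) with 0.5 mM PEP and 0.1 mM ADP in imidazole buffer pH 7.2 with MgCl2/KCl, 1 h at room temperature. ATP formed was read by luciferase luminescence and normalized to no-enzyme and uninhibited controls.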
CHX counter: Cycloheximide Counterscreen for Small Molecule Inhibitors of Shiga Toxin | cell reporter, cycloheximide protein synthesis inhibition counterscreen | max response, % | 12% of 300,000 active | AID 2314, 2010; in the data active = max response mostly above about 13%, no sharp cut-off; inactive = mostly below about 14%; also: read at 38.3 µM for the half of the compounds with a filed dose
Pf growth 96h: Primary qHTS for delayed death inhibitors of the malarial parasite plastid, 96 hour incubation; P. falciparum luciferase reporter growth, 96 h; Potency, µM (series often up to 28.7 µM), hits mostly inhibitors; 6.9% of 320,000 active
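Readout is luminescence from an integrated firefly luciferase in P. falciparum. Red cells, 2% hematocrit and 0.05% parasitemia final, were cultured with compound through two parasite generations (96 hours) at 37 C, 5% CO2.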
Of the large screens only hits and unclear results are named; the others gave an inactive call. A selection: hits, their analogues and other compounds. The true share with any hit is near 22%. Unless noted, calls follow the shape of the dose curve; as a rule, active = well fitted inhibition curve with a large enough effect; inconclusive = small, poorly fitted or top-dose-only effect, or another doubt; inactive = no such curve, though single readings can be large or run the other way.

CCN1CCN(CC(=O)c2ccc(C)cc2)CC1	none (no result: Pf growth 48h)
O=C(NC1CC1)c1cc2cc(Br)ccc2s1	Pf growth 48h inconclusive, Shiga toxin inh 50.9, CHX counter 38.0
CCOc1ccc(S(=O)(=O)N2CCC(C(=O)NCC3CCCO3)CC2)cc1Cl (configuration not stated)	Pf growth 96h inconclusive
CCc1nnc(NC(=O)CSc2nnc3nc(C)cc(C)n23)s1	Pf growth 96h 2.1µM
CC1CN(S(=O)(=O)c2cccc(C(=O)Nc3ccc(S(=O)(=O)NC4=NCCCCC4)cc3)c2)CC(C)O1 (configuration not stated)	Pf growth 48h 13µM, Pf growth 96h inconclusive (no result: Shiga toxin inh, LmPK inh, CHX counter)
CCC1CN(C(=O)N2CCC(C(=O)NCCc3ccc(OC)cc3OC)CC2)c2ccccc2O1 (configuration not stated)	Pf growth 48h inconclusive, Pf growth 96h inconclusive
O=S(=O)(/N=C(/Nc1ccc(Cl)cc1Cl)c1ccccc1)c1cccs1	Pf growth 96h inconclusive
O=c1cc(COc2ccc(Cl)c(Cl)c2)nc2sccn12	CHX counter 20
Cc1csc2nc(CCNS(=O)(=O)c3cccs3)cn12	CHX counter 18.1 (no result: Pf growth 48h)
Cc1cc2[nH]c(=O)c3ccccc3n2n1	none
CCn1nc(NC(=O)c2ccncc2)c2cc3cccc(C)c3nc21	Pf growth 96h 2.1µM
Cc1ccc(-c2ccc(C(=O)O)o2)cc1Cl	CHX counter 16
COc1ccc(N2CCN(C(=O)COC(=O)c3ccco3)CC2)cc1	none
CCCC(=O)NCc1nc2ccccc2n1CC(=O)c1ccccc1	Pf growth 96h inconclusive
CC(=O)OCC(CO)OC(C)=O (stereo not drawn) (tested in a mixture with another compound)	none (no result: Pf growth 48h, LmPK inh, Pf growth 96h)
CCCCn1c(N)c(N(CCOC)C(=O)CCCc2cccs2)c(=O)[nH]c1=O	none (no result: Shiga toxin inh, LmPK inh, CHX counter)
Cc1ccc(F)c(NC(=O)c2ccc(Cn3cc(Cl)cn3)cc2)c1	Pf growth 48h inconclusive, CHX counter 39
Cc1ccc(Cn2c(N/N=C/c3ccncc3)nc3c2c(=O)n(C)c(=O)n3C)cc1	Pf growth 48h 10µM, Pf growth 96h 3.7µM
O=C(/C=C/c1ccc(Cl)cc1)N1CCOCC1	Shiga toxin inh 54, CHX counter 35
O=S(=O)(NCC(c1ccco1)N1CCCCC1)c1cccc(C(F)(F)F)c1 (configuration not stated)	Pf growth 48h inconclusive, Pf growth 96h 7.4µM (no result: Shiga toxin inh, LmPK inh, CHX counter)
COc1ccc(NC(=O)c2sc3ncnc(N4CCN(c5ccccn5)CC4)c3c2C)cc1Cl	Pf growth 48h 6.57µM, Pf growth 96h inconclusive
Cc1ccc(C)c(N2CCN(C(=O)CCCn3c(=S)[nH]c4cc5c(cc4c3=O)OCO5)CC2)c1	Pf growth 48h 12µM, Pf growth 96h inconclusive
COc1ccc(NC(C)=O)cc1NC(C)C(=O)Nc1cccc2ccccc12 (configuration not stated)	Pf growth 96h inconclusive (no result: Pf growth 48h)
Cc1c(C(=O)O)oc2ccc(S(=O)(=O)NCc3ccc4c(c3)OCO4)cc12	Pf growth 96h 5.86µM
O=C(CCc1nc2ccccc2[nH]1)Nc1ccc2c(c1)OCO2	Shiga toxin inh 106.6, CHX counter 19.0
C=CCn1c(C)cc(C2=NNC(=NCc3ccccc3)SC2)c1C	Shiga toxin inh 111, CHX counter 62, Pf growth 96h 10µM
Cc1cc(=O)oc2cc(O[C@@H]3O[C@H](CO)[C@@H](O)[C@H](O)[C@H]3O)ccc12	none
CN1CCN(C(=O)C2CC(=O)N(c3ccc(Cl)cc3)C2)CC1 (configuration not stated)	none
CC1Cc2ccccc2N1C(=O)CSc1nnc(N)s1 (configuration not stated)	none
CCOc1cccc2sc(=NC(=O)CCS(=O)(=O)c3ccc(F)cc3)n(C)c12	Pf growth 48h inconclusive (no result: Shiga toxin inh, LmPK inh, CHX counter)
C/C(=N\NC(=O)C(O)c1ccccc1)c1ccc(Br)s1 (configuration not stated)	none
CC(C)C(NS(=O)(=O)c1ccccc1)C(=O)OCc1cc([N+](=O)[O-])cc2c1OCOC2 (configuration not stated)	none
O=C(CN(Cc1cccs1)C(=O)CNS(=O)(=O)c1ccccc1)NC1CCCC1	none
O=S(=O)(c1ccccc1)n1ccc(-c2cnc(-c3ccccc3)s2)n1	CHX counter 10
O=C(Nc1nnc(Cc2ccccc2F)s1)Nc1ccccc1F	Pf growth 96h inconclusive
O=C(c1ccccc1-c1ncc[nH]1)N1CCc2c([nH]c3ccccc23)C1c1ccccn1 (configuration not stated)	Pf growth 48h 11.7µM
O=C(/C=C/Nc1cccc(C(F)(F)F)c1)c1ccc(Oc2ncccn2)cc1	Shiga toxin inh 86.6, CHX counter 47.3
CCn1nc(C)c(CN2CCC(n3nccc3NC(=O)Cc3ccccc3)CC2)c1C	Pf growth 96h 11.7µM
COc1ccc(/C=C/c2nnc(NC(=O)CSc3ccc(C)cc3)s2)cc1	Shiga toxin inh 94, CHX counter 15, Pf growth 96h inconclusive
CC(C)c1ccccc1NC(=O)CNCCOc1ccccc1F	none (no result: Pf growth 48h)
Nc1nc(CN2CCN(c3cccc(Cl)c3)CC2)nc(N2CCCc3ccccc32)n1	Pf growth 48h inconclusive (no result: Pf growth 96h)
Cc1cc2c(cc1C)/C(=N/NC(=O)c1ccccn1)CCC2	Shiga toxin inh 48.8, CHX counter 53.2, Pf growth 96h inconclusive
Cc1ccc(Cn2nc(C)c(NC(=O)C3(C)CC3(Br)Br)c2C)cc1 (configuration not stated)	Pf growth 96h inconclusive
O=C(CN1C(=O)NC2(CCc3ccccc32)C1=O)c1ccc2c(c1)OCCO2 (configuration not stated)	Shiga toxin inh 70 (no result: Pf growth 96h)
COc1ccc(-c2csc(NC(=O)c3cccs3)c2C(=O)O)cc1OC	Pf growth 48h inconclusive, Shiga toxin inh 28
CC1(C)CC2CC(C)(CN2C(=O)CN2C(=O)c3ccccc3C2=O)C1 (configuration not stated)	none (no result: Pf growth 96h)
COc1ccccc1CNC(=O)c1cnccn1	none (no result: Pf growth 48h)
O=C(CSc1nnc(-c2cccnc2)o1)Nc1ccccc1Br	none
CCc1ccccc1NC(=O)c1cc(C2CC2)on1	CHX counter 11.0 (no result: Pf growth 48h)
C=CCSc1nnc(NC(=O)C23CC4CC(CC(NC(C)=O)(C4)C2)C3)s1	Pf growth 48h inconclusive
CC(C)(C)n1nc2c(c1NC(=O)Cc1ccc([N+](=O)[O-])cc1)CS(=O)(=O)C2	Pf growth 48h inconclusive
Cc1ccc(Cn2c(=O)c3c(nc4n3CCCN4Cc3ccccc3)n(C)c2=O)cc1	none
Cc1ccc(NC(=O)CN(C)C(=O)Cn2c(=O)oc3ccccc32)cc1	none (no result: Shiga toxin inh, LmPK inh, CHX counter)
C/C(=N\NC(=O)c1nnn(-c2nonc2N)c1-c1ccccc1)c1ccco1	none
C=C(CC1([C@@H](NP(=O)(c2ccccc2)c2ccccc2)[C@H]2C[C@@H]2CCCC)CC1)c1ccccc1	Pf growth 48h 5.86µM, Pf growth 96h 9.28µM
Fc1ccc(/C=N/NC(=S)Nc2ccc(Cl)cc2)cc1F	CHX counter 22
COC(=O)c1ccc(NS(=O)(=O)c2cc(-c3cc(C)no3)ccc2OC)cc1	Pf growth 48h inconclusive
CCc1cc2c(=O)c(-c3nc4ccccc4n3C)coc2c(CN2CCCCC2)c1O	Pf growth 96h 2.9µM
